This is an account of results in PubChem BioAssay (NCATS).

Records with an inconclusive call do not appear. A number with no mark means an inactive call. Active and inactive are the calls of the source. Calls come from the whole dose curve; as a rule, active = well fitted inhibition curve with a large enough effect; inconclusive = small, poorly fitted or top-dose-only effect; inactive = flat fitted curve, though single readings scatter.
% is set by controls: 0 for no effect and ±100 for the full control effect; potency is the fitted concentration of half-maximal effect.

The nature of this assay: P-glycoprotein substrates identified in KB-8-5-11 adenocarcinoma cell line, qHTS therapeutic library screen (AID 1346987). Note: nearly all actives have a fitted effect of over 65% in size. To be noted: KB-8-5-11 (P-gp overexpressing) viability, CellTiter-Glo, 72 h; series mostly up to 44.5 µM; activity change, negative = cytotoxicity: at the top concentration. A digest of the protocol: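 Steps: plate 500 KB-8-5-11 cells/well in DMEM + 10% FCS (colchicine removed); pin compounds in dose-response; incubate 72 h, 37 degree C, 5% CO2; add CellTiter-Glo, 5 min; read luminescence.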
On to `CC[C@]1(O)CC2CN(CCc3c([nH]c4ccccc34)[C@@](C(=O)OC)(c3cc4c(cc3OC)N(C=O)[C@H]3[C@@](O)(C(=O)OC)[C@H](OC(C)=O)[C@]5(CC)C=CCN6CC[C@]43[C@@H]65)C2)C1` (stereo partly specified), for which the Potency was 2.27 µM (active).

In the case of `Cc1c[nH]c2nccc(Oc3c(F)cc(Nc4cc(Cl)nc(N)n4)cc3F)c12`, the Potency was 1.3 µM (active).

With `CN1CCC(Nc2nc(Nc3ccc(Oc4ccccc4)cc3)c3c(=O)[nH]cc(Br)c3n2)CC1`, the Potency was 4.61 µM (active).

As to `Cc1ccc(NC(=O)Nc2cc(C(F)(F)F)ccc2F)cc1Nc1ccc2c(c1)NC(=O)/C2=C\c1ccc[nH]1`, the Potency is 13 µM (active).

As to `C[C@@H]1C(=O)O[C@H](C)[C@H]1CC(=O)[C@](C)(O)[C@H]1CC[C@@]2(O)C3=CC(=O)[C@@H]4C[C@@H](O)[C@@H](O)C[C@]4(C)C3CC[C@]12C` (stereo partly specified), the “activity change, negative = cytotoxicity” value is -1.59% [at 17.3 µM].

`COc1ccc(C2COc3cc(O)ccc3C2)c(O)c1` (stereo unspecified): the “activity change, negative = cytotoxicity” value is -11.5%.

For `CC(C)c1c2cc(-c3ccnc(NC4CCC(NC5CCOCC5)CC4)n3)ccc2nn1C` (stereo unspecified), the Potency is 1.84 µM (active).

Consider `COc1ccccc1Oc1ccc(N(Cc2cccnc2)S(=O)(=O)CC(F)(F)F)cc1`, for which the “activity change, negative = cytotoxicity” value is 9.12%.

Take `CC(C)(C#N)c1ccc(N2C(=O)OCc3cnc4ccc(-c5cnc6ccccc6c5)cc4c32)cc1`: the Potency was 3.66 µM (active).

`Cc1c(NC(=O)c2cc(C(N)=O)nc3cc(F)ccc23)c(C(F)(F)F)nn1Cc1ccc(C#N)cc1`: the “activity change, negative = cytotoxicity” value was -6.76% [at 17.3 µM].

As to `C[C@@H]1O[C@@H](O[C@H]2[C@@H]3C=CO[C@@H](O[C@@H]4O[C@H](CO)[C@@H](O)[C@H](O)[C@H]4O)[C@@H]3[C@@]3(CO)O[C@@H]23)[C@H](OC(=O)/C=C/c2ccc(O)c(O)c2)[C@H](O)[C@H]1O`, the “outcome” value is “inactive [at 17.3 µM]”.

In the case of `NC[C@@](O)(c1ccc(Cl)cc1)c1ccc(-c2cn[nH]c2)cc1`, the Potency is 9.2 µM (active).

For the compound `COC(=O)C1=COC(O[C@@H]2O[C@H](CO)[C@@H](O)[C@H](O)[C@H]2O)[C@H]2[C@@H]1[C@H](OC(=O)CCc1ccc(O)cc1)C[C@]2(C)O` (stereo partly specified), the “activity change, negative = cytotoxicity” value is 3.69% [at 17.3 µM].

Consider `CC(=O)c1ccc(O[C@@H]2O[C@H](CO)[C@@H](O)[C@H](O)[C@H]2O)cc1`, for which the “activity change, negative = cytotoxicity” value is 2.66%.

With `C[C@@H]1C(=O)O[C@H]2C[C@]34[C@H]5C[C@@H](C(C)(C)C)[C@]36[C@@H](OC(=O)[C@H]6O)O[C@]4(C(=O)O5)[C@]21O`, the “activity change, negative = cytotoxicity” value was 3.36% [at 17.3 µM].

In the case of `C#CCN(Cc1cc2c(=O)[nH]c(C)nc2cc1Br)c1ccc(C(=O)NCc2cccnc2)cc1`, the Potency was 0.259 µM (active).

Turning to `CC[C@H](CO)Nc1nc(NCc2ccc(-c3ccccn3)cc2)c2ncn(C(C)C)c2n1`, the Potency was 0.231 µM (active).

For `CC(C)c1cc2c(c(O)c1O)[C@@]13CCCC(C)(C)[C@@H]1[C@H](OC3=O)C2=O`, the “activity change, negative = cytotoxicity” value is -14.1%.

As for `c1cc(Nc2cc(C3CC3)[nH]n2)nc(Nc2ccc3nc[nH]c3c2)n1`, the Potency was 6.51 µM (active).

As for `O=C(O)c1cccc(S(=O)(=O)N2CCc3ccccc3C2)c1`, the outcome was inactive.

Consider `CC1OC2OC(=O)C3(C)CC4=C(CO)C5=C(CC(=O)C4(C)C(C1=O)C23)C(C)(C)OC(=O)C5` (stereo unspecified), for which the “activity change, negative = cytotoxicity” value was -11% [at 17.3 µM].

As to `COC(=O)c1ccnc(-c2cc(C(=O)NCCc3ccccc3)ccn2)c1`, the “activity change, negative = cytotoxicity” value was -1.75%.

With `Cc1cc(C)cc(C(=O)NOCCCCCC(=O)NO)c1`, the Potency is 1.3 µM (active).

As for `COC(=O)[C@@H](O)[C@H]1[C@@]2(C)CC3(O)[C@@H](C(=O)[C@H]2O)[C@]24O[C@]25CC(=O)O[C@@H](c2ccoc2)[C@]5(C)CCC4[C@]13C` (stereo partly specified), the “outcome” value was “inactive [at 17.3 µM]”.

On to `CC[C@@H](N)CNc1ccnc(-c2cc(-c3cnn(C)c3)ccc2O)n1`, for which the Potency was 5.17 µM (active).

Regarding `CC[C@H](C)[C@H](NC(=O)[C@H]([C@@H](C)CC)N(C)C(C)=O)C(=O)N[C@H](C(=O)N[C@@H](CC(C)C)C(=O)[C@@]1(C)CO1)[C@@H](C)O`, the Potency is 2.59 µM (active).

With `CC1=C(C)C(=O)OC(C(C)C2CCC3C4CC=C5CC(OC6OC(COC7OC(CO)C(O)C(O)C7O)C(O)C(O)C6O)CC(O)C5(C)C4CCC23C)C1` (stereo unspecified), the “outcome” value is “inactive [at 17.3 µM]”.

Consider `COC(=O)N[C@@H](C)CNc1nccc(-c2cn(C(C)C)nc2-c2cc(Cl)cc(NS(C)(=O)=O)c2F)n1`, for which the “activity change, negative = cytotoxicity” value is -17.3%.

In the case of `CC1(C)CCC[C@]2(C)[C@H]3CC(=O)O[C@]3(C)CC[C@@H]12`, the “activity change, negative = cytotoxicity” value is 1.34%.

In the case of `Cc1noc(-c2ccc(-c3ccc(CC(=O)O)cc3)cc2)c1NC(=O)O[C@H](C)c1ccccc1`, the “activity change, negative = cytotoxicity” value was -8.09%.

`Cc1nc([C@](C)(O)CO)sc1-c1cnc(N)c(O[C@H](C)c2cc(F)ccc2-n2nccn2)c1`: the Potency was 11.6 µM (active).
